# Screening results (PubChem)
# This is a sample that favours compounds with a hit; in the whole collection about 1.4% have one here.
# AmpC detergent = inhibitors of E. coli AmpC beta-lactamase with detergent; P00811; AmpC hydrolysis of nitrocefin, absorbance 480 nm, 0.01% Triton; Potency, µM (doses to about 114 µM), usual class: inhibitors; 370,000 tested, 0.041% active; AID 485294; further: nearly all actives have a fitted effect of over 25% in size
# Target sequence (P00811 whole entry, looked up): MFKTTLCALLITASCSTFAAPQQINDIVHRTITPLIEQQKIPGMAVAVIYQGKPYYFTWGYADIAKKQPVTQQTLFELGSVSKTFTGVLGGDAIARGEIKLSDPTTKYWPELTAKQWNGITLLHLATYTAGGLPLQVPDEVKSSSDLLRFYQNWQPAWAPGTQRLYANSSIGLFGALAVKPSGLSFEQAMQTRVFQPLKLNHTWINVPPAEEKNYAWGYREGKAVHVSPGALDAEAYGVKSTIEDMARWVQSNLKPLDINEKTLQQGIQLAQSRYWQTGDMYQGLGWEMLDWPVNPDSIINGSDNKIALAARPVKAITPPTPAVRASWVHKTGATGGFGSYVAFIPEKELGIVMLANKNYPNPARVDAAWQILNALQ
#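 AmpC (5.3 nM in the dispensed reagent) in 20 mM phosphate pH 7.0 with 0.01% (detergent screen) or 0.0001% Triton X-100 was preincubated with compounds for 15 min at room temperature. Nitrocefin was then added from an 800 uM solution, and hydrolysis was followed at 480 nm.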
# AmpC no deterg = inhibitors of E. coli AmpC beta-lactamase without detergent; 330,000 tested, 0.52% active; AmpC nitrocefin hydrolysis, absorbance 480 nm, 0.0001% Triton; Potency, µM (series often up to 57.1 µM), most hits filed as inhibitors; AID 485341; further: nearly all actives have a fitted effect of over 20% in size
#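 AmpC (5.3 nM in the dispensed reagent) in 20 mM phosphate pH 7.0 with 0.01% (detergent screen) or 0.0001% Triton X-100 was preincubated with compounds for 15 min at room temperature. Nitrocefin was then added from an 800 uM solution, and hydrolysis was followed at 480 nm.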
# TbPYK inhibitor = T. brucei pyruvate kinase inhibition. Q57TT1. TbPYK enzyme, Kinase-Glo Plus ATP luminescence, 45 min. Potency, µM (series often up to 76.8 µM), most hits filed as inhibitors. 410,000 tested, 0.12% active; further: nearly all actives have a fitted effect of over 50% in size
#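 T. brucei PYK with substrate was exposed to pin-transferred compounds across a concentration series, then started with 130 uM ADP (final). After 45 min at room temperature, Kinase-Glo Plus luminescence was read, normalized and curve-fitted.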
# Giardia FBPA inh-1 = blocks Giardia fructose-bisphosphate aldolase activity | AID 2451 | purified Giardia FBPA | Potency, µM (top dose mostly 59.6 µM), actives largely listed as inhibitors | 290,000 tested, 0.71% active; further: nearly all actives have a fitted effect of over 55% in size
#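 40 nM FBPA preincubated 10 min at RT with compound (up to 57.5 uM final), then substrate plus GAPDH/TPI/NAD/arsenate coupling and diaphorase/resazurin added. Fluorescence read after 20 min at RT, 525/598 nm.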
# RE007 growth inh = less growth of the S. pombe RE007 Vpr strain. S. pombe RE007 Vpr strain, BacTiter-Glo ATP luminescence, 24 h. 360,000 tested, 0.21% active. Potency, µM (top dose mostly 92.2 µM), usual class: inhibitors. AID 651644; active means well fitted falling curve with a large enough effect; inconclusive means small, poorly fitted or top-dose-only effect; inactive means no such curve, though single readings can be large or run the other way; further: nearly all actives have a fitted effect of over 50% in size
#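 Fission yeast RE007 carrying one integrated HIV-1 vpr copy, seeded at OD 0.01 in PMG+AL medium with 23 nL pinned compound. Grown 24 h at 30 degrees; viability read by BacTiter-Glo luminescence after 5 min.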
# LmPK inh = blocks Leishmania mexicana pyruvate kinase activity; Q27686; purified LmPK, Kinase-Glo ATP luminescence, 1 h; Potency, µM (highest dose often 57.5 µM), usual class: inhibitors; 290,000 tested, 0.37% active
#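 Pyruvate kinase activity monitored as ATP production (luciferase luminescence). Conditions: 0.1 nM enzyme, 0.5 mM PEP, 0.1 mM ADP, 1 h, RT; normalized against uninhibited and no-enzyme wells.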
# Giardia growth = Giardia lamblia growth inhibition; 1,500 tested, 5% active; Potency, µM (series often up to 57.5 µM), usual class: inhibitors; Giardia lamblia trophozoite growth inhibition; AID 2785; shares compounds with Giardia FBPA inh-1;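 further: trophozoites exposed to compound for 48 h at 37 °C; nearly all actives have a fitted effect of over 70% in size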
# Mammal cell tox = toxic to mammalian cells in Giardia aldolase counter-screen; AID 2786; mammalian cell viability counter-screen, qHTS; Potency, µM (titrated, usually from 57.5 µM), most hits filed as inhibitors; 1,500 tested, 4% active; shares compounds with Giardia FBPA inh-1;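 further: Chinese hamster ovary cells used as mammalian cytotoxicity surrogate; viability measured as cellular ATP by luminescence; compound exposure lasted 48 h before reading; nearly all actives have a fitted effect of over 60% in size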
# Giardia FBPA inh-2 = confirmation of Giardia fructose-bisphosphate aldolase inhibitors; shares compounds with Giardia FBPA inh-1; purified Giardia aldolase enzyme activity, qHTS; Potency, µM (titrated, usually from 57.5 µM), hits mostly inhibitors; 1,500 tested, 5% active; AID 2787; further: nearly all actives have a fitted effect of over 45% in size
# Rabbit aldolase = rabbit FBP aldolase inhibition by Giardia aldolase hits | shares compounds with Giardia FBPA inh-1 | Rabbit muscle FBPA enzyme inhibition, selectivity counter-screen | Potency, µM (titrated, usually from 57.5 µM), most hits filed as inhibitors | 1,500 tested, 4% active | AID 2794; further: nearly all actives have a fitted effect of over 60% in size
# GAPDH counter = GAPDH inhibition flagged for Giardia aldolase hits. 1,500 tested, 6% active. Potency, µM (top dose mostly 57.5 µM), usual class: inhibitors. shares compounds with Giardia FBPA inh-1. GAPDH coupling enzyme counterscreen, biochemical, qHTS; further: nearly all actives have a fitted effect of over 55% in size
# A number is an active result; . = inactive; ? = inconclusive; / = not tested or not shown; [ ] = dose if it differs, or a comment. Unless noted, the call rests on the fitted dose curve; in most records, active means well fitted curve in the direction sought with a large enough effect; inconclusive means small, poorly fitted or top-dose-only effect, or another doubt; inactive means no such curve, though single readings can be large; an effect the other way counts as inactive or inconclusive.
SMILES,AmpC detergent,AmpC no deterg,TbPYK inhibitor,Giardia FBPA inh-1,RE007 growth inh,LmPK inh,Giardia growth,Mammal cell tox,Giardia FBPA inh-2,Rabbit aldolase,GAPDH counter
O=S1(=O)N=C(N/N=C/c2ccccn2)c2ccccc21,?,.,.,?,.,.,/,/,/,/,/
Cc1ccc(C(=O)Nc2nc(-c3ccccn3)cs2)o1,.,.,.,12.6µM,.,.,?,?,.,.,.
CCc1cc(OC)c(CC(C)N)cc1OC (stereo not drawn),/,/,.,/,/,/,/,/,/,/,/
Cc1cc(C)c(NC(=S)N(CCc2ccncc2)C(C)C)c(C)c1,.,.,.,10µM,.,.,.,.,.,.,.
N#C/C(=C(/O)COC(=O)c1cccnc1Cl)c1nc2ccccc2[nH]1,.,.,.,18µM,.,.,.,.,.,.,.
O=C(CCN1CCN(CCO)CC1)N1c2ccccc2Sc2ccc(C(F)(F)F)cc21,?,.,.,7.94µM,.,.,.,.,.,.,.
COC(=O)CC1C(=O)NCCN1C(=S)NC(=O)c1sc2ccccc2c1Cl (stereo not drawn),?,.[2.29 µM],.,15.8µM,.,.,.,.,.,.,.
COC(=O)CC1C(=O)NCCN1C(=O)c1sc2ccccc2c1Cl (stereo not drawn),.,.,.,.,.,.,/,/,/,/,/
COc1cc(Nc2nc3ccccc3c3nnc(C)n23)cc(OC)c1,.,/,.[15.4 µM],/,/,/,/,/,/,/,/
CC(C)C(C(=O)Nc1ccccc1F)N1C(=O)c2ccccc2C1=O (stereo not drawn),/,/,.,/,.,/,/,/,/,/,/
COc1ccc(Nc2cc(O)c3ncccc3c2)cc1,?,.,/,/,/,/,/,/,/,/,/
COc1ccc(-n2c(-c3ccco3)n[nH]c2=S)cc1,.,.,?,.,.,?,/,/,/,/,/
CN1CCN(C(=O)Cn2c(-c3cccs3)cc3ccccc32)CC1,.,/,.,/,/,/,/,/,/,/,/
Cc1ccc(/C=C2\SC(=S)N(NS(=O)(=O)c3ccc(C)cc3)C2=O)cc1,.,.,.,25.1µM,.,.,.,.,.,.,.
COc1ccc2c(c1OC)C(=O)N(c1nc(SC)n[nH]1)C2=O,?,.,.,15.8µM,.,.,.,.,.,.,.
O=C(CCn1cnc2onc(-c3ccc(F)cc3)c2c1=O)N1CCN(c2cccc(Cl)c2)CC1,.,/,.,/,/,/,/,/,/,/,/
N#C/C(=C(/O)COC(=O)c1ccc(O)cc1)c1nc2ccccc2[nH]1,.,.,.,10µM,.,.,.,.,.,.,.
CSc1cccc(NC(=O)Cn2c3ncccc3c(=O)n2-c2ccc(C)cc2)c1,.,/,.,/,/,/,/,/,/,/,/
COCC(=O)OC/C(O)=C(\C#N)c1nc2ccccc2[nH]1,.,.,.,16µM,.,.,.[10.4 µM],?,.,.,.
O=S(=O)(O)OCC1OC(COS(=O)(=O)O)(C2(OS(=O)(=O)O)OC(CO)C(OS(=O)(=O)O)C(OS(=O)(=O)O)C2OS(=O)(=O)O)C(OS(=O)(=O)O)C1OS(=O)(=O)O (stereo not drawn),/,/,.,/,/,/,/,/,/,/,/
Cn1cnc(Sc2ncnc3nc[nH]c23)c1[N+](=O)[O-],.,.,?,14.1µM,.,.,?,.,.,.,.
COc1ccc(-c2cn3ccc4ccccc4c3n2)cc1,.,.,.,.,.,.,/,/,/,/,/
COc1ccccc1-n1c(-c2ccco2)n[nH]c1=S,.,.,10µM,14.1µM,.,?,.[10.4 µM],.,.,.,.
